Source: PubChem (National Center for Advancing Translational Sciences (NCATS))
D1 ag = activates the human D1 dopamine receptor. P21728. HEK293 T-REx D1 cells, calcium flux, agonist mode. activation, % at 2 µM. 1% of 360,000 active. AID 504660; in the data active = activation above about 30%; also: 0% is about no effect
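Agonism was scored from calcium flux recorded over 180 s (1 read/s) after pintool compound addition, following a 10-cycle baseline. Cells were inducible force-coupled HEK293 TREx D1, plated overnight at 30 C and loaded with no-wash calcium dye.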
DRD3 antagonist = antagonists of human D3 dopamine receptor; P35462; D3R cells, DiscoveRx beta-arrestin luminescence, antagonist mode; active compounds read low; max response, negative = inhibition, %; 2.5% of 360,000 active; AID 652054; in the data active = max response below about -50%; also: % is scaled to controls: 0 for no effect and ±100 for the full control effect
Target sequence (P35462 whole entry, looked up): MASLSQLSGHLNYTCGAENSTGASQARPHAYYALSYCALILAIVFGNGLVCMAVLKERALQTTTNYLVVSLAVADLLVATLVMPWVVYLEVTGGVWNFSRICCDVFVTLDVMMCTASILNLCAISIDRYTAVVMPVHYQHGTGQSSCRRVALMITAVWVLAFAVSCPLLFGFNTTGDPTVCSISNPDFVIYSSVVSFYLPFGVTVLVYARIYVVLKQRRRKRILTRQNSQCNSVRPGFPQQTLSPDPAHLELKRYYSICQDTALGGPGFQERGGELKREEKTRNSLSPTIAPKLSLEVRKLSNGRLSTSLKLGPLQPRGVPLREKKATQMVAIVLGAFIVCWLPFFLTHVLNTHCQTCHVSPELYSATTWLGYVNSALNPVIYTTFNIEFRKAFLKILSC
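Cells expressing the human receptor were seeded at 1500 cells/well, incubated overnight at 37 degrees C in 5% CO2, then exposed to library compounds with dopamine controls for 90 minutes at 37 degrees C before luminescent detection.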
DRD3 agonist = agonists of human D3 dopamine receptor; P35462; D3R DiscoveRx beta-arrestin cells, luminescence, 90 min; max activation, %; 0.58% of 410,000 active; AID 652048; in the data active = max activation above about 30%; also: 0% is about no effect
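Cells at 1500/well, incubated overnight, then treated with pinned compounds (dopamine as control) for 90 min at 37 degrees C. DiscoveRx reagent added for 30 - 60 minutes at room temperature; luminescence read.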
D1 potentiator = enhances dopamine response at the human D1 receptor. P21728. HEK293 TREx D1 cells, calcium flux, dopamine EC20 potentiation. potentiation, % at 10 µM. 0.036% of 360,000 active. AID 504651; in the data active = potentiation above about 30%; also: 0% is about no effect
D1 antagonist = blocks dopamine activation of the human D1 receptor; activity change, negative = inhibition, % at 10 µM; 3.2% of 360,000 active; HEK293 TREx D1 cells, calcium flux, dopamine EC80; active compounds read low; in the data active = activity change below about -30%; also: % is scaled to controls: 0 for no effect and ±100 for the full control effect
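Inducible Hek293 Trex D1 cells (tetracycline, overnight, 30 C). Calcium dye 30–90 min RT. Antagonist mode: EC80 dopamine added after 180 s compound read.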
The depositor's hits bear a star; ? = inconclusive; / = no result given. Most compounds without a hit are left out; they make up all but 6% or so of the library.

SMILES	D1 ag	DRD3 antagonist	DRD3 agonist	D1 potentiator	D1 antagonist
O=c1c2cc3c(cc2[nH]c(=S)n1C1CCN(Cc2ccccc2)CC1)OCO3	3	?	-19	-9	-32*
CCC(Cn1nnc2ccccc2c1=O)NC(=O)Nc1ccccc1OC (stereo not given)	3	/	-11	4	-6
Nc1cc[n+](CC(=O)Nc2ccccc2)cc1	1	-5	-3	-3	-6
COC(=O)c1cc(NS(=O)(=O)c2ccc3c(c2)CCC(=O)N3)cc(C(=O)OC)c1	-2	31	33*	-4	17
CC(C)Cc1nnc(NC(=O)Cc2cccs2)s1	1	-3	-16	-3	-50*
CN(CCc1ccccn1)Cc1ccc(Cl)cc1Cl	/	-70*	-41	/	/
O=S(=O)(c1ccc2ccccc2c1)N1CCN=C1SCc1cccnc1	3	8	7	-2	-34*
COc1ccc(C(=O)C2CCN(CC(=O)NCc3ccccc3)CC2)cc1	5	-52*	-28	-1	-6
CCOc1ccc(CNC(=O)c2cnc3c(C)cccn3c2=O)cc1	1	/	-1	0	-24
CCn1c(SC(C)C)nnc1-c1c[nH]c2ccccc12	2	-16	-8	/	-31*
CCN(c1ccc(Cl)cc1)S(=O)(=O)c1nnc(NC(=O)C2CCCCC2)s1	16	/	-17	-1	3
CC1CCN(CCC(=O)Nc2ccc(Cl)cc2)CC1	25	-64*	-15	-2	-21
COc1cc(O)c(C(CCN2CCCC2)c2ccc(N(C)C)cc2)c(OC)c1 (stereo not given)	5	4	-10	-5	-2
CN(C)CC(CCC(CN(C)C)C(O)(c1ccccc1)c1ccccc1)C(O)(c1ccccc1)c1ccccc1 (stereo not given)	27	?	-8	-7	-41*
COc1ccccc1NC(=S)N(CCN1CCCCCC1)Cc1cccs1	6	-58*	-22	8	-14
CC(C)N(Cc1ccccc1)C(=O)c1nc(-c2ccc(Cl)cc2)n2c1CCCCC2	-1	/	-24	3	-3
COc1cccc(NC(=O)c2nc(S(C)(=O)=O)ncc2Cl)c1	0	-109*	-33	-5	-13
Cc1ccc(OCC(=O)Nc2ccc(OCc3cc(=O)n4ccsc4n3)cc2)cc1	144*	/	3	1	3
COc1ccccc1NC(=O)CCN1CCC(C(N)=O)CC1	3	/	-17	-2	-5
CN1CCCN(Cc2nc(-c3ccc(Cl)cc3)no2)CC1	3	-10	2	0	-1
CCOC(=O)c1c(NC(=O)c2cc(=O)c3c(C)cc(C)cc3o2)sc(C(C)=O)c1C	5	/	-3	0	-7
CCOc1ccc(-n2cc(-c3ccccc3)c3c(N4CCN(c5ccccc5OC)CC4)ncnc32)cc1	-2	/	1	-1	-32*
Cc1cccnc1C(NC(=O)C1CCN(Cc2ccccc2)CC1)c1ccc(F)cc1 (stereo not given)	/	-55*	-12	/	/
CCCNC(=O)C1(C)CCCN(C(=O)c2ccc(F)cc2Cl)C1 (stereo not given)	/	2	0	/	/
Cc1c(CNC2CCC(C)CC2)c(C(=O)O)c(C)n1Cc1ccccc1F (stereo not given)	-2	/	6	-3	-49*
SMILES	D1 ag	DRD3 antagonist	DRD3 agonist	D1 potentiator	D1 antagonist
CC(=O)Nc1ccc(S(=O)(=O)N[C@@H](C)C(=O)OCC(=O)Nc2ccc3c(c2)OCCO3)cc1	/	0	-3	/	/
Cc1ccccc1-c1noc(-c2ccc(Cl)cc2)n1	4	32	0	4	14
Cc1nc(-c2ccc(NC(=O)C(C)(C)C)cc2)c(-c2ccccc2)o1	1	21	11	-3	3
Cc1c(CNCCc2ccc(Cl)cc2)c(C(=O)O)c(C)n1Cc1ccccc1	4	27	-4	-2	-4
CCCc1nnc(SCc2ccc(OCC)cc2)n1N	4	12	5	4	-5
CCn1c(SCCN2CCCCC2)nc2c1c(=O)n(C)c(=O)n2C	/	0	-15	/	/
Cc1csc(=O)n1CC(=O)OCC(=O)Nc1ccc(F)c(F)c1F	/	0	3	/	/
O=[N+]([O-])c1ccccc1N/N=C/c1c[nH]c2ccccc12	6	-52*	-4	-5	-71*
COc1ccc(OCC2NCCc3cc(OC)c(OC)cc32)cc1 (stereo not given)	7	-6	-2	-3	-9
O=C(O)c1ccc(Cl)c(NC(=O)C2CCCN2S(=O)(=O)c2cccc3nsnc23)c1 (stereo not given)	0	?	-6	-2	-40*
CC(=O)N(/N=C1\Sc2ccccc2C1=O)c1ccccc1C	2	-4	7	-4	8
CC(=O)N1CCc2cc(S(=O)(=O)CCC(=O)N3CCN(c4ccccc4F)CC3)ccc21	5	-15	-6	-4	-4
COc1ccccc1NC(=O)Nc1nc(C(N)C2CCCCC2)cs1 (stereo not given)	/	?	-17	/	/
Cc1ccc(-n2c(SCC(=O)Nc3ccc4c(c3)OCCO4)nc3c([nH]c4ccccc43)c2=O)cc1	1	/	-14	-6	-7
COC(=O)c1ccccc1Oc1ccc(NC(=O)c2ccco2)cc1	3	-4	-4	-6	-37*
CC(=O)N1CCCc2cc(S(=O)(=O)N3CCCC(C(=O)Nc4ccc(F)cc4F)C3)ccc21 (stereo not given)	2	/	-11	-3	-8
CSCC[C@H](NC(=O)[C@H](Cc1ccc(OS(=O)(=O)O)cc1)NC(=O)[C@@H](N)CC(=O)O)C(=O)NCC(=O)N[C@@H](Cc1c[nH]c2ccccc12)C(=O)N[C@@H](CCSC)C(=O)N[C@@H](CC(=O)O)C(=O)N[C@@H](Cc1ccccc1)C(N)=O	/	/	1	/	/
CCc1ccccc1N(C)C(=O)c1cnc(N2CCOCC2)c2ccccc12	0	/	5	-3	-13
Cc1ccc(NC(=O)CCn2nc(-c3ccccc3)c3ccccc3c2=O)c(C)c1	2	/	1	-2	23
CCOC(=O)c1cn(CC(=O)Nc2ccc(C)cc2)nn1	2	-12	-4	-6	-26
O=C(Cc1ccc(F)cc1)N1CCC(CC2CC(c3cccc(Br)c3)=NO2)(C(=O)NCC2CCCCC2)CC1 (stereo not given)	3	-51*	-30	3	7
O=C(CN1CCN(C/C=C/c2ccccc2)CC1)NC(=O)NC1CCCCC1	6	-65*	-6	0	-7
COc1cccc(N2CCN(C(=O)C3CCN(S(=O)(=O)c4ccc5c(c4)oc(=O)n5C)CC3)CC2)c1	1	12	-17	-3	0
O=C1OC(CC(=O)N(Cc2nnc(-c3ccc(Cl)cc3)o2)C2CC2)c2ccccc21 (stereo not given)	1	-19	-4	/	-44*
O=C(C1=C[C@H](c2ccccc2)C[C@H](OCCCCO)O1)N1CCOCC1	5	-4	-4	-1	-40*
